“And” between values parts separate entries of the source, which are not always exact repeats. Identical values can stand only once. Hit rate of the full screen: of about 5,500 compounds, about 2,000 (36%) were called active. Inconclusive results (about 18%) are left out. No stated cut-off is given here; in the data, active means normalized growth mostly below about 0.91 (no sharp cut-off); inconclusive means no clear call, values can overlap the other calls; inactive means mostly above about 0.92. The list shows a part of the results.
Experiment: chemical genetic growth profiling, strain panel (AID 1159580);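 further: tested at 20 µM; growth read once vehicle control cultures reached saturation at 30 °C; 1 = growth at the plate median or of vehicle wells; lower values mean less growth of the strain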
Conditions: S. cerevisiae deletion strains, growth OD

Measured: normalized growth

COP(=O)(OC)OC=C(Cl)Cl
inactive: locus YAL013W, strain DEP1, active compounds read low 0.997 | locus YAL021C, strain ccr4, active compounds read low 0.988 | locus YAL026C, strain drs2, active compounds read low 0.993 | locus YAL030W, strain snc1, active compounds read low 1 | locus YBL061C, strain skt5, active compounds read low 0.984 | locus YBR009C, strain hhf1, active compounds read low 0.991 | locus YBR021W, strain FUR4, active compounds read low 1.05 | locus YBR023C, strain chs3, active compounds read low 0.995 | locus YBR171W, strain sec66, active compounds read low 1.01 | locus YBR229C, strain ROT2, active compounds read low 0.965 | locus YBR231C, strain swc5, active compounds read low 0.999 | locus YBR279W, strain paf1, active compounds read low 0.992 | locus YCL011C, strain gbp2, active compounds read low 0.994 | locus YCL016C, strain dcc1, active compounds read low 1.01 | locus YCL029C, strain bik1, active compounds read low 0.98 | locus YCL061C, strain MRC1, active compounds read low 0.991 | locus YCL069W, strain vba3, active compounds read low 1 | locus YCR088W, strain abp1, active compounds read low 1 | locus YDL005C, strain med2, active compounds read low 0.997 | locus YDL035C, strain GPR1, active compounds read low 0.977 | locus YDL040C, strain nat1, active compounds read low 0.989 | locus YDL074C, strain BRE1, active compounds read low 0.957 | locus YDL101C, strain DUN1, active compounds read low 0.964 | locus YDL134C, strain PPH21, active compounds read low 0.983 | locus YDL185W, strain tfp1, active compounds read low 0.947 | locus YDL192W, strain arf1, active compounds read low 0.983 | locus YDR001C, strain nth1, active compounds read low 0.998 | locus YDR069C, strain doa4, active compounds read low 0.975 | locus YDR101C, strain arx1, active compounds read low 0.986 | locus YDR137W, strain rgp1, active compounds read low 0.982 | locus YDR150W, strain NUM1, active compounds read low 0.985 | locus YDR159W, strain sac3, active compounds read low 0.965 | locus YDR162C, strain NBP2, active compounds read low 0.981 | locus YDR195W, strain ref2 0.933 | locus YDR297W, strain sur2, active compounds read low 0.99 | locus YDR318W, strain mcm21, active compounds read low 0.983 | locus YDR334W, strain swr1, active compounds read low 1.01 | locus YDR335W, strain msn5, active compounds read low 0.995 | locus YDR388W, active compounds read low 0.995 | locus YDR392W, strain spt3, active compounds read low 1 | locus YDR502C, strain sam2, active compounds read low 0.993 | locus YEL003W, strain gim4, active compounds read low 0.991 | locus YEL037C, strain rad23, active compounds read low 0.986 | locus YEL061C, strain CIN8 (second series), active compounds read low 0.984 | locus YEL061C, strain CIN8, active compounds read low 0.989 | locus YER015W, strain faa2, active compounds read low 0.982 | locus YER016W, strain bim1, active compounds read low 0.99 | locus YER110C, active compounds read low 0.969 | locus YER111C, strain swi4, active compounds read low 0.989 | locus YER155C, strain BEM2 (second series), active compounds read low 0.998 | locus YER155C, strain BEM2, active compounds read low 0.991 | locus YER167W, strain BCK2, active compounds read low 0.988 | locus YFR010W, strain ubp6, active compounds read low 0.994 | locus YGL078C, strain dbp3, active compounds read low 0.986 | locus YGL086W, strain mad1, active compounds read low 0.994 | locus YGL167C, strain pmr1, active compounds read low 0.994 | locus YGL173C, strain kem1, active compounds read low 0.986 | locus YGL227W, strain vid30, active compounds read low 0.991 | locus YGL240W, strain doc1, active compounds read low 0.978 | locus YGL248W, strain PDE1, active compounds read low 0.982 | locus YGL253W, strain hxk2, active compounds read low 0.998 | locus YGR078C, strain PAC10, active compounds read low 0.989 | locus YGR135W, strain pre9, active compounds read low 0.993 | locus YGR229C, strain SMI1, active compounds read low 1.01 | locus YGR252W, strain gcn5, active compounds read low 0.998 | locus YHR013C, strain ard1, active compounds read low 0.974 | locus YHR027C, strain rpn1, active compounds read low 1.01 | locus YHR030C, strain SLT2, active compounds read low 1.01 and 1.02 | locus YHR079C, strain IRE1 (second series), active compounds read low 0.982 | locus YHR079C, strain IRE1, active compounds read low 1.05 | locus YHR094C, strain hxt1, active compounds read low 0.993 | locus YHR129C, strain ARP1, active compounds read low 0.976 | locus YHR142W, strain chs7, active compounds read low 0.989 | locus YHR200W, strain rpn10, active compounds read low 0.989 | locus YIL066C, strain RNR3, active compounds read low 1 | locus YIL073C, strain SPO22, active compounds read low 1.06 | locus YIL125W, strain kgd1, active compounds read low 0.98 | locus YIR030C, strain dcg1, active compounds read low 0.988 | locus YJL092W, strain hpr5, active compounds read low 1 | locus YJL095W, strain BCK1 (second series), active compounds read low 0.996 | locus YJL095W, strain BCK1, active compounds read low 1.01 and 1.03 | locus YJL115W, strain asf1, active compounds read low 0.998 | locus YJL129C, strain trk1, active compounds read low 1.01 | locus YJL134W, strain LCB3, active compounds read low 1 | locus YJL154C, strain vps35, active compounds read low 0.997 | locus YJL164C, strain tpk1, active compounds read low 0.992 | locus YJL166W, strain qcr8, active compounds read low 0.992 | locus YJL168C, strain set2, active compounds read low 0.981 | locus YJL187C, strain SWE1 (second series), active compounds read low 0.976 | locus YJL187C, strain SWE1, active compounds read low 1 | locus YJR043C, strain POL32, active compounds read low 0.988 | locus YJR066W, strain TOR1, active compounds read low 0.981

— PubChem BioAssay AID1159580 (chemical genetic matrix, 2015)
